# The campaign covered roughly 190,000 compounds. About 810 (0.43%) were called active. The sample holds actives, similar compounds and a random draw of the others, so the mix is not that of the screen. Rule as the data show it: active = inhibition above about 50%; inactive = the rest.
# Target: Mannose-6-phosphate isomerase (Homo sapiens) (UniProt P34949)
# Test: MPI enzyme activity inhibition – biochemical, fluorescence intensity, coupled assay, primary screen (AID 1209);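 also: plate controls were DMSO vehicle for no effect and wells lacking substrate for full effect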
# Conditions: purified PMI enzyme, at 20 µM, stronger effect = higher value
# Mannose-6-phosphate isomerase (Homo sapiens), sequence (P34949 whole entry, looked up): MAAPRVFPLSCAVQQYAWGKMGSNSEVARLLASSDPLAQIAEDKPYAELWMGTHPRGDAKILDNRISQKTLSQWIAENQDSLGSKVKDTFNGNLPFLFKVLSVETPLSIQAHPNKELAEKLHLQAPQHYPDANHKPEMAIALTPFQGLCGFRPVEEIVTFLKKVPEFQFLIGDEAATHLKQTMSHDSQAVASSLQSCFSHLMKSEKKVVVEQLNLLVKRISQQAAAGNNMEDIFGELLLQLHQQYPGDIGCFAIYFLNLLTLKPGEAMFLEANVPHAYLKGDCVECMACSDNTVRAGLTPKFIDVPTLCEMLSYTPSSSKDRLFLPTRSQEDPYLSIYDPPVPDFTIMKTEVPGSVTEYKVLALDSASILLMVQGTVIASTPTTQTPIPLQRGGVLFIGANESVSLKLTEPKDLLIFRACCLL
row,Structure (SMILES),inhibition
1,Cc1cc(C)n2cc(CSc3ccccn3)nc2n1,-5.1% (inactive)
2,COC(=O)c1nc2ccc(N3CCOCC3)cc2c(C)c1C(=O)OC,23.5% (inactive)
3,Cc1cc(N2CCOCC2)nc2ccc(NC(=O)C3CCC(C)CC3)cc12 (stereo not given),-6% (inactive)
4,COc1ccc(-c2nc(CSCC(=O)NC3CCCc4ccccc43)c(C)o2)cc1 (stereo not given),7% (inactive)
5,COc1ccc(C(=O)Nc2c(Cl)cc(Cl)cc2C(=O)NCCN2CCOCC2)cc1,2.6% (inactive)
6,CC(C)NS(=O)(=O)c1ccc(OCC(=O)NC(C)c2ccccc2)cc1 (stereo not given),2.2% (inactive)
7,CC(C)CC(=O)Nc1cccc(NC(=O)CC(C)C)n1,-6.8% (inactive)
8,NC(N)=N/N=C/c1ccc(Br)cc1,-2.5% (inactive)
9,O=C(O)CSc1ncccn1,-18.2% (inactive)
10,Oc1cccc(NC(=S)Nc2cccnc2)c1,14.8% (inactive)
11,CCCCNc1nc(NC)nc(Cl)c1SC,0.4% (inactive)
12,Cc1cc(=O)c(C(=O)O)cn1Nc1ccc(F)cc1,-5.7% (inactive)
13,CCCn1c(CNC(=O)c2ccccc2)nc2ccccc21,0.8% (inactive)
14,O=C(O)C1CCCCC1C(=O)NCc1ccc(F)cc1 (stereo not given),13.1% (inactive)
15,C=C1N(C)c2cc([N+](=O)[O-])c(N)cc2C1(C)C,94% (active)
16,COC(=O)c1ccc2c(c1)C(C)(C)C(/C=C/c1ccc(OC)c(OC)c1OC)=[N+]2C,91.8% (active)
17,CC(C)c1ccc(/C=N/Nc2cc(N3CCOCC3)nc(N3CCOCC3)n2)cc1,77% (active)
18,Cc1ccccc1NC(=O)N1CCC(C(=O)c2ccc(F)cc2)CC1,-0.8% (inactive)
19,CC(=O)Nc1ccc(S(=O)(=O)c2ccc(C)cc2)cc1,10.7% (inactive)
20,COc1ccc(S(=O)(=O)N2CCC(C(=O)NCc3ccccn3)CC2)cc1Cl,16.7% (inactive)

row,Structure (SMILES),inhibition
1,COc1cc(C(=O)O/N=C2\C=CC(=O)C=C2C)cc(OC)c1OC,46.4% (inactive)
2,COc1cc(/C=C2\CC/C(=C\c3cc(OC)c(O)c(OC)c3)C2=O)cc(OC)c1O,59.3% (active)
3,Cc1ccc(NC(=O)CSc2n[nH]c(-c3ccco3)n2)c(C)c1,-4% (inactive)
4,Cc1ccc(S(=O)(=O)N/N=C/c2ccc(OS(=O)(=O)c3ccc(C)c([N+](=O)[O-])c3)cc2)cc1,1.6% (inactive)
5,COc1ccc(-n2cnc3cc([N+](=O)[O-])ccc32)cc1,5.5% (inactive)
6,Cc1ccc(NC(=O)NC2C(NC(=O)Nc3ccc(C)cc3)N(C)C(=O)N2C)cc1 (stereo not given),9.5% (inactive)
7,O=C(O)/C=C/C(=O)Nc1ccc(SC(F)(F)F)cc1,-22.4% (inactive)
8,CCOC(=O)N1CCN(CCC(=O)c2ccc(OC)cc2)CC1,0.1% (inactive)
9,CCN(CC)S(=O)(=O)c1ccc(OC)c(NC(=O)c2cc3c(=O)n4ccccc4nc3s2)c1,10% (inactive)
10,COc1ccc(OC)c(C2CC(=O)N3CN(c4ccccc4)CSC3=C2C#N)c1 (stereo not given),2.2% (inactive)
11,O=c1c(-c2ccccc2)c(O)nc2ccccn12,4.9% (inactive)
12,COc1ccccc1N1CCN(Cc2ccc(O)c3ncccc23)CC1,55.7% (active)
13,Oc1ccc(/C=N/Nc2nc(N3CCCC3)nc(N3CCCC3)n2)cc1O,57.6% (active)
14,COc1ccccc1OCCOCCOc1ccc(C)cc1Br,11.4% (inactive)
15,c1ccc2[nH]c(SCCN3CCOCC3)nc2c1,-3.1% (inactive)
16,O=C(CCn1c(=S)oc2ccccc21)Nc1cccc(F)c1,-10.5% (inactive)
17,Cc1ccc(C(=O)N(C)c2ccc(OCC(=O)N3c4ccc(C)cc4C4CN(C)CCC43)cc2)cc1 (stereo not given),1.9% (inactive)
18,Cc1ccc(C)c(NC2=CC(=O)CC(C)(C)C2)c1C#N,-12% (inactive)
19,CCOC(=O)Cc1csc(NC(=O)Nc2cccc(Cl)c2)n1,-0.4% (inactive)
20,Cc1ccc2c(c1)/C(=N/N1C(=O)c3ccccc3C1=O)C(=O)N2,-2.2% (inactive)

row,Structure (SMILES),inhibition
1,O=C(N/N=C/c1ccccc1C(=O)O)C(=O)N1CCCCC1,2.7% (inactive)
2,CC(=O)c1c(C)nc(-c2ccc(OCC(=O)Nc3ccccc3)cc2)n1O,-7.9% (inactive)
3,COc1ccc(C2C(C#N)=C(N)Oc3n[nH]c(C)c32)cc1Cn1cc([N+](=O)[O-])cn1 (stereo not given),7.7% (inactive)
4,Cc1cc(C)c(S(=O)(=O)Nc2ccc3[nH]c(=O)[nH]c3c2)c(C)c1,4.4% (inactive)
5,COc1ccc(/C=N\NC(=O)c2cc(O)c(O)c(O)c2)cc1CN1CCN(c2ccc(F)cc2)CC1,58.1% (active)
6,CC(=O)Nc1cc2nn(-c3ccccc3)nc2cc1Cl,0.2% (inactive)
7,[N-]=[N+]=CC(=O)CNC(=O)[C@@H](Cc1ccccc1)N1C(=O)c2ccccc2C1=O,-1.7% (inactive)
8,Cc1ccc(N2C(=O)CC(SCC(=O)Nc3ccc(S(N)(=O)=O)cc3)C2=O)cc1 (stereo not given),16.8% (inactive)
9,CCCNc1nc2c(c(=O)n(C)c(=O)n2C)n1Cc1ccc(F)cc1,15.7% (inactive)
10,CCC(C)C(=O)N1c2ccccc2C(=C2SC(C(=O)OC)=C(C(=O)OC)S2)C(=S)C1(C)C (stereo not given),63.8% (active)
11,CN(C)c1cccc(C(=O)OCC(=O)Nc2nccs2)c1,-1.5% (inactive)
12,Oc1c(CN2CCc3ccccc3C2)cc(Cl)c2cccnc12,40% (inactive)
13,COc1ccc2c(c1)-c1nc(/N=C/c3ccc(O)cc3)sc1CC2,80.2% (active)
14,COc1ccc(C(=O)Nc2nnc(Cc3cccs3)s2)cc1OC,7.8% (inactive)
15,COc1ccc(OCC(=O)O/N=C(\N)Cc2cccs2)cc1,3.7% (inactive)
16,Cc1ccc(OC(=O)c2cccc(C(=O)Oc3ccc(C)cn3)n2)nc1,51.5% (active)
17,COc1ccc(OC)c(NC(=O)C2C(C(=O)O)C3(Cl)C(Cl)=C(Cl)C2(Cl)C3(Cl)Cl)c1 (stereo not given),18.2% (inactive)
18,N#CC(c1ccc(F)cc1)c1ccc(C(=O)c2ccc(F)cc2)cc1 (stereo not given),5.1% (inactive)
19,CC(=O)N1c2ccccc2C2(O)N=C(C)SC12 (stereo not given),60.3% (active)
20,CCOc1ccc(NC(=O)NC(C)CC)cc1 (stereo not given),-3.9% (inactive)
